About 8,800 targets were measured; listed, in parts, are those with a hit and a random draw of the rest. About 0.5% of all pairs of compound and target were hits.
What was measured:
Experiment in all cases: log2 fold change, soluble protein after heating vs DMSO (PISA); higher = thermal stabilisation; K562 lysate, 10 uM; active = over 0.2 and 3.5 SD of the protein, either way, in both replicates (recomputed)
[1] = compound: NCC(=O)Nc1ccc(-n2nc(C(F)(F)F)cc2-c2ccc3c(ccc4ccccc43)c2)cc1
In short: (§1)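 K562 pellets were dounce-homogenised in PBS pH 7.4 containing 1 mM MgCl2, and the crude extract, at 1 mg/mL protein, was exposed to 10 μM compound for 30 min. Aliquots were heated for 3 min across 48°C-58°C, pooled, brought to 0.5% NP-40 at 4°C and spun at 21,000xg for 90 min, with the supernatant taken as soluble protein. TMTpro 16plex LC-MS/MS with equalised channel sums quantified that protein. Values are log-two fold changes in thermal stability relative to solvent controls, taken from duplicates.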

[2] = compound: O=C(CCCCCCC(=O)Nc1ccccc1)NO [vorinostat]
In short: as §1

[3] = compound: O=C(O)c1ccc2c(c1)nc(Nc1cccc(Cl)c1)c1ccncc12 [silmitasertib]
In short: as §1

[4] = compound: O=C1NC(=O)C(c2cnc3ccccn23)=C1c1cn2c3c(cc(F)cc13)CN(C(=O)N1CCCCC1)CC2
In short: as §1

[5] = compound: c1cn2cc(-c3ccc4cn[nH]c4c3)nc(Nc3ccc(N4CCOCC4)cc3)c2n1 [entospletinib]
In short: as §1

Measured: log2 fold change

BLM (UniProt P54132)
Sequence of UniProt P54132 (P54132 whole entry, looked up): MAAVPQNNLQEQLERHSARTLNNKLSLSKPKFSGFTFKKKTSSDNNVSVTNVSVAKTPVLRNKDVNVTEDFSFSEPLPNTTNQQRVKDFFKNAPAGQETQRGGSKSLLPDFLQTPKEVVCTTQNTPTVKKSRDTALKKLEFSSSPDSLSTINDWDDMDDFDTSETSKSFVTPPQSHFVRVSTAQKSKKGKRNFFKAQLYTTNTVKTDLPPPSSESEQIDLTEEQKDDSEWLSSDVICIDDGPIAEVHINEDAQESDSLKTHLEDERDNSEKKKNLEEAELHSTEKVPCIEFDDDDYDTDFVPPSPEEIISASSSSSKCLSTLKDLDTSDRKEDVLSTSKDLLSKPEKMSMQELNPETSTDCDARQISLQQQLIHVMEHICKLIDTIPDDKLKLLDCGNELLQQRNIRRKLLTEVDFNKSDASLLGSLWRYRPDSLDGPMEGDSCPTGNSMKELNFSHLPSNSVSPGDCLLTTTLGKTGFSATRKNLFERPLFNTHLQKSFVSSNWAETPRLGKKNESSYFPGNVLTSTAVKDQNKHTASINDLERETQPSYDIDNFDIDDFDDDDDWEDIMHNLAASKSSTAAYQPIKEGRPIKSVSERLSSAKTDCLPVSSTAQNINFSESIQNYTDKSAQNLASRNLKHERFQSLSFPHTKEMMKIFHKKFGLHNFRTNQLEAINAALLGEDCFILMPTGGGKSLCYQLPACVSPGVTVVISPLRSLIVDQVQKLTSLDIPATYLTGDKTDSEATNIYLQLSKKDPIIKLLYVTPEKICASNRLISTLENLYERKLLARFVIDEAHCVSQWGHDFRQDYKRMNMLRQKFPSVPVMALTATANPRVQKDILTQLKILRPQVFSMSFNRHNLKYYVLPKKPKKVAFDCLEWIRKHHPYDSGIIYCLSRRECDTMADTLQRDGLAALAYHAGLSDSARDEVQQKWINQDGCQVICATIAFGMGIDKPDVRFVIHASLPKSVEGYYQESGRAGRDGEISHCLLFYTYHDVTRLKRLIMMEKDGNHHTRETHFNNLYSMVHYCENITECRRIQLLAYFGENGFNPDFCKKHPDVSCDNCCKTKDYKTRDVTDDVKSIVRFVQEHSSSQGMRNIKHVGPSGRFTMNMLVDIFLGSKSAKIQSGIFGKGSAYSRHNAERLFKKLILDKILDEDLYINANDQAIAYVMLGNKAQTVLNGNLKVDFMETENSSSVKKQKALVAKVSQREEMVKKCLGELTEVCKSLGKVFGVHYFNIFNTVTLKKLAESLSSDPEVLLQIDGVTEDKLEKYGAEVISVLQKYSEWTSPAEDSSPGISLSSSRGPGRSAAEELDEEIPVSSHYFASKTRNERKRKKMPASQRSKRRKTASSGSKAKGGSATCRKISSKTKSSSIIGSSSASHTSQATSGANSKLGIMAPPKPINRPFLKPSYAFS
inactive: [1] 0.03 | [2] -0.056 | [3] 0.044 | [4] 0.003 | [5] -0.002

ATE1 isoform 2 (UniProt O95260)
Sequence of UniProt O95260 (O95260 whole entry, looked up): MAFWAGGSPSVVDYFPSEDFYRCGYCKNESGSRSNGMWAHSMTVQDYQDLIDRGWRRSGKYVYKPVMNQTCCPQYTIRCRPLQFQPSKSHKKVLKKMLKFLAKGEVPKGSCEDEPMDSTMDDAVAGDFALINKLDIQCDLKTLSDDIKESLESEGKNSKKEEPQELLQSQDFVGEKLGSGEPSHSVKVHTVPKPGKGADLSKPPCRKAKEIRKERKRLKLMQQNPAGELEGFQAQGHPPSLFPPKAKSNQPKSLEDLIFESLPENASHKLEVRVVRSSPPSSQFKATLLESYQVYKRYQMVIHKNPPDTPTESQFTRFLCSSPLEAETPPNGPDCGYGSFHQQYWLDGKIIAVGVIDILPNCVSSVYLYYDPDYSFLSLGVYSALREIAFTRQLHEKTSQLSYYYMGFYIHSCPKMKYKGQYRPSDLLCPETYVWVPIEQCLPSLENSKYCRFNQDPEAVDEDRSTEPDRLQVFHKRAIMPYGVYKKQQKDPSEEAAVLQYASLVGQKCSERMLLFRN
inactive: [1] -0.068 | [3] 0.041 | [4] -0.01 | [5] -0.008
active: [2] -0.444

BRAT1 (UniProt Q6PJG6)
active: [2] -0.32
inactive: [1] 0.015 | [3] -0.002 | [4] -0.013 | [5] 0.004

CCNB1 (UniProt P14635)
Sequence of UniProt P14635 (P14635 whole entry, looked up): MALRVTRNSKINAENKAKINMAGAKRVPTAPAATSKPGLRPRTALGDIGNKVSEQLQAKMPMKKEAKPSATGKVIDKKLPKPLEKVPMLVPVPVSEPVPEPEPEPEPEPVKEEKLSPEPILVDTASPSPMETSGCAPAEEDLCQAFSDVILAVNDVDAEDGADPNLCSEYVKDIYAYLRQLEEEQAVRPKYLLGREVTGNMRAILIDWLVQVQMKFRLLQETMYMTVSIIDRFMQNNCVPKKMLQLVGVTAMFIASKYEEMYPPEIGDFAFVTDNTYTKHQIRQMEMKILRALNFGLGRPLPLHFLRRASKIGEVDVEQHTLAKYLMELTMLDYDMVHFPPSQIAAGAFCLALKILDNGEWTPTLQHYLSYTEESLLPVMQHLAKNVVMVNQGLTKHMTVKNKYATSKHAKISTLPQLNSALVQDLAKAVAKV
inactive: [1] 0.05 | [2] -0.008 | [3] -0.013 | [4] -0.02 | [5] -0.009

CDC45 isoform 3 (UniProt O75419)
Sequence of UniProt O75419 (O75419 whole entry, looked up): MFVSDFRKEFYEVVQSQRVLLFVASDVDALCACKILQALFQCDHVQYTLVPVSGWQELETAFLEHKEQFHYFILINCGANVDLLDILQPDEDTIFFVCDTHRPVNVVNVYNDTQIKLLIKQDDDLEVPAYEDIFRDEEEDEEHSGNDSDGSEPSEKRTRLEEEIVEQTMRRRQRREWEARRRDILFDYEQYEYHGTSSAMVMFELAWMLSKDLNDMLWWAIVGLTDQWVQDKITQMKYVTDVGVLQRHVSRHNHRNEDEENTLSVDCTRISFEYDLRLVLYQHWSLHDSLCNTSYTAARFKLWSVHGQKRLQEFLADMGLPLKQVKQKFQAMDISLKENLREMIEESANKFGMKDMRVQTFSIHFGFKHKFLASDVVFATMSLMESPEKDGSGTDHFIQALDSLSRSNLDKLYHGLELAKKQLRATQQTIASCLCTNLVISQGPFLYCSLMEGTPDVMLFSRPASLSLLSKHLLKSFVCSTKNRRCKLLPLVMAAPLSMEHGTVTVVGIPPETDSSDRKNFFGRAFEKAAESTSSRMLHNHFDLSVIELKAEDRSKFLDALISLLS
inactive: [1] -0.021 | [3] 0.012 | [4] 0.015 | [5] 0.03
active: [2] -0.487

CFDP1 (UniProt Q9UEE9)
inactive: [1] -0.009 | [2] 0.095 | [3] -0.05 | [4] -0.078 | [5] -0.012

BCR (UniProt P11274)
inactive: [1] 0.012 | [3] 0.005 | [4] 0.001 | [5] -0.009
active: [2] -0.267

BBS7 (UniProt Q8IWZ6)
Sequence of UniProt Q8IWZ6 (Q8IWZ6 whole entry, looked up): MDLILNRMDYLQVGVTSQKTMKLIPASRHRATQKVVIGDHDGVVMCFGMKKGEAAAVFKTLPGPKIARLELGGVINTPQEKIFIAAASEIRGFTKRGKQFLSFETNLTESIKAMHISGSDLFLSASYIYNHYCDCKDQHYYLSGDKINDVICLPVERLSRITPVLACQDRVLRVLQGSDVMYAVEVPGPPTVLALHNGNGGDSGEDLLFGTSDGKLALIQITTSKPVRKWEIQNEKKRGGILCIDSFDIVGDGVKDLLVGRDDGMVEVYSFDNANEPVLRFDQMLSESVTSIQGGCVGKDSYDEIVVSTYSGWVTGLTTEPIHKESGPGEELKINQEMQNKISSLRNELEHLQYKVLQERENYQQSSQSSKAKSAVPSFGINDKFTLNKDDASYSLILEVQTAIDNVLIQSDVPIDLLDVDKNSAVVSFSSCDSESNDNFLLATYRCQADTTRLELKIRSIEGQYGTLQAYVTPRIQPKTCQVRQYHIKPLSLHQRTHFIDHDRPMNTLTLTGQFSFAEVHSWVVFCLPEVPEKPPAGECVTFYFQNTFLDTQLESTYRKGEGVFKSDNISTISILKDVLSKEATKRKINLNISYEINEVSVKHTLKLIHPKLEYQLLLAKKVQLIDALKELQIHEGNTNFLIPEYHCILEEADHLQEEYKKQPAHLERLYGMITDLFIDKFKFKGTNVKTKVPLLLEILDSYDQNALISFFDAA
inactive: [1] -0.006 | [2] -0.354 | [3] 0.133 | [4] -0.015 | [5] -0.007

CDAN1 (UniProt Q8IWY9)
Sequence of UniProt Q8IWY9 (Q8IWY9 whole entry, looked up): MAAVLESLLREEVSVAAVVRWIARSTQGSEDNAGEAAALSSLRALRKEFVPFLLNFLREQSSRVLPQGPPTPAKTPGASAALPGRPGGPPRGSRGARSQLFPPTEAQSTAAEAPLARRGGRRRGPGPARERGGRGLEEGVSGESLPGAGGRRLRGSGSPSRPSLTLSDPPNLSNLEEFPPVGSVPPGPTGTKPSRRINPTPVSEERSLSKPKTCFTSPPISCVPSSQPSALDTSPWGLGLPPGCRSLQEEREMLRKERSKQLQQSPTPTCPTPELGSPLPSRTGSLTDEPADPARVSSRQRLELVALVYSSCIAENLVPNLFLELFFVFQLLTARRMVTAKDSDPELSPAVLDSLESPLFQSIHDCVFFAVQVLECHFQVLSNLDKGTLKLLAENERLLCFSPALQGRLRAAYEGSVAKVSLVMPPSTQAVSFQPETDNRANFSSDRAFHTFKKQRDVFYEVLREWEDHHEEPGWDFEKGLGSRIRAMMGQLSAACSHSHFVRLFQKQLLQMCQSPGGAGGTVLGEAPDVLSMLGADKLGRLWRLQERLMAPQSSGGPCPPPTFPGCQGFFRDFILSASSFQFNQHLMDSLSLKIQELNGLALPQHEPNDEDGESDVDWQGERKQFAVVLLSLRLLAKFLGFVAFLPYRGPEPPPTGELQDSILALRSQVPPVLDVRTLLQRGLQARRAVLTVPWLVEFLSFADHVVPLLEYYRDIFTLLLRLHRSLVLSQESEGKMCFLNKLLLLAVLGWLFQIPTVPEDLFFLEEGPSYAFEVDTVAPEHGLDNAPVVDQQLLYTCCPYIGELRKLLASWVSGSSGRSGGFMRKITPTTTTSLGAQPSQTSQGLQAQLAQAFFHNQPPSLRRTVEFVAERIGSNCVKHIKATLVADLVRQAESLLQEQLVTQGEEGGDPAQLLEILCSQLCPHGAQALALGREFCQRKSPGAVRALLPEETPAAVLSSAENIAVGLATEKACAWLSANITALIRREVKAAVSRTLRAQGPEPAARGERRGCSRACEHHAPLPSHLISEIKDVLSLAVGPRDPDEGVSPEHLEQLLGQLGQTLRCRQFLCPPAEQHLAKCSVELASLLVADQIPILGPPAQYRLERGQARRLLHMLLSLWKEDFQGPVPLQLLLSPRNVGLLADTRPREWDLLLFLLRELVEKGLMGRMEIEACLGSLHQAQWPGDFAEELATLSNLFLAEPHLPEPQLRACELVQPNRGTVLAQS
inactive: [1] 0.019 | [3] 0.05 | [4] 0.056 | [5] -0.006
active: [2] -0.326
